# Experiments:
# [1] = test system: Vero E6 infected with SARS-CoV-2; test: morphology score (similarity to uninfected cells); higher = more like uninfected cells; settings: 24 h
# [2] = test system: Vero E6 infected with SARS-CoV-2; test: SARS-CoV-2 infection rate relative to infected DMSO; higher = more infection, active = 60 or less; settings: 24 h
Structure (SMILES),morphology score [1],SARS-CoV-2 infection rate [2]
Oc1ccc2ccccc2c1 [beta-naphthol] (10 µM),-0.0489,111% (inactive)
CC(=O)O[C@H]1C[C@@H]2CC[C@@H]3[C@H](CC[C@@]4(C)[C@H]3C[C@H]([N+]3(C)CCCCC3)[C@@H]4OC(C)=O)[C@@]2(C)C[C@@H]1[N+]1(C)CCCCC1 [pancuronium] (10 µM),0.254,102% (inactive)
C[C@@H](CN1CCC(Cc2ccccc2)CC1)[C@@H](O)c1ccc(O)cc1 (10 µM),0.157,98.5% (inactive)
Oc1cccc(Nc2ncc(F)c(Nc3cccc(O)c3)n2)c1 (0.833333 µM),0.183,100% (inactive)
CN1C(=O)CC(C)(c2ccccc2)C1=O (stereo not given) [methsuximide] (10 µM),0.0784,110% (inactive)
CN(C)C/C=C(/c1ccc(Br)cc1)c1cccnc1 [zimelidine] (10 µM),0.166,97% (inactive)
O=S(=O)(N[C@H]1CC[C@@](c2cc(F)ccc2F)(S(=O)(=O)c2ccc(Cl)cc2)CC1)C(F)(F)F (10 µM),0.0636,104% (inactive)
CO[C@@H]1[C@H](O)[C@@H](CO)O[C@H]1n1cnc2c(NC3CCCCC3)ncnc21 (10 µM),-0.0183,108% (inactive)
CN(C)c1ccc(/C=C2\CCCN=C2c2cccnc2)cc1 [DMAB-anabaseine] (10 µM),0.121,96.5% (inactive)
C=CCN1CCc2nc(N)sc2CC1 [talipexole] (10 µM),-0.1,104% (inactive)
O=C(NCCN1CCCCC1)c1ccc(I)cc1 [N-[2-(piperidinylamino)ethyl]-4-iodobenzamide] (10 µM),0.317,91.5% (inactive)
CC1=C(/C=C/C(C)=C/C=C/C(C)=C/C=C/C=C(C)/C=C/C=C(C)/C=C/C2=C(C)CCCC2(C)C)C(C)(C)CCC1 [beta-carotene] (10 µM),0.0662,112% (inactive)
CC(C)(C)OC(=O)c1ncn2c1[C@@H]1CCCN1C(=O)c1c(Br)cccc1-2 [bretazenil] (10 µM),0.108,101% (inactive)
O=c1c(-n2ccnn2)c[nH]n1-c1cc(N2CCOCC2)ncn1 [molidustat] (10 µM),0.0599,98.5% (inactive)
CC(=O)[C@H]1CC[C@H]2[C@@H]3CCC4=CC(=O)CC[C@]4(C)[C@H]3CC[C@]12C [progesterone] (10 µM),0.206,96% (inactive)
C[C@]12CC[C@H]3[C@@H](CC[C@@]45O[C@@H]4C(O)=C(C#N)C[C@]35C)[C@@H]1CC[C@@H]2O [trilostane] (10 µM),-0.0579,104% (inactive)
CC(=O)O[C@]1(C(C)=O)CC[C@H]2[C@@H]3C=C(C)C4=CC(=O)CC[C@]4(C)[C@H]3CC[C@@]21C [megestrol-acetate] (10 µM),0.21,100% (inactive)
Cc1ccc(C(=O)Nc2ccc(CN3CCN(C)CC3)c(C(F)(F)F)c2)cc1C#Cc1cnc2cccnn12 [ponatinib] (10 µM),0.435,97% (inactive)
CNC(=O)c1ccc2c(c1)S(=O)(=O)c1ccccc1C2=O (10 µM),-0.0141,108% (inactive)
Oc1cc(O)c2c(c1)O[C@H](c1ccc(O)c(O)c1)[C@@H](O)C2 [cianidanol] (10 µM),-0.0417,110% (inactive)

Structure (SMILES),morphology score [1],SARS-CoV-2 infection rate [2]
CC(O)(CS(=O)(=O)c1ccc(F)cc1)C(=O)Nc1ccc(C#N)c(C(F)(F)F)c1 (stereo not given) [bicalutamide] (10 µM),-0.00454,114% (inactive)
O=c1oc2cc(O)ccc2s1 [tioxolone] (10 µM),0.0494,104% (inactive)
CC(C)[C@@H](CS(=O)(=O)C(C)C)N1C(=O)[C@@](C)(CC(=O)O)C[C@H](c2cccc(Cl)c2)[C@H]1c1ccc(Cl)cc1 (10 µM),-0.12,114% (inactive)
COc1ccc2cc1Oc1ccc(cc1)C[C@H]1c3c(cc4c(c3Oc3cc5c(cc3OC)CCN(C)[C@@H]5C2)OCO4)CCN1C [cepharanthine] (10 µM),0.461,77.5% (inactive)
Cc1ccc(F)c(NC(=O)Nc2ccc(-c3cccc4[nH]nc(N)c34)cc2)c1 [linifanib] (10 µM),-0.188,118% (inactive)
NC(=O)N/N=C/c1ccc([N+](=O)[O-])o1 [nitrofurazone] (10 µM),0.187,105% (inactive)
C[S+]([O-])CCCCN=C=S (stereo not given) [sulforaphane] (10 µM),0.924,6.5% (active)
Cc1nc(=O)c2cc(CN(C)c3ccc(C(=O)N[C@@H](CCC(=O)O)C(=O)O)s3)ccc2[nH]1 [raltitrexed] (0.833333 µM),-0.207,104% (inactive)
CCOCC(O)COc1ccc(NC(=O)CC[S+](C)C)cc1 (stereo not given) [suplatast] (10 µM),0.0407,102% (inactive)
CNS(=O)(=O)Cc1ccc2[nH]cc(CCN(C)C)c2c1 [sumatriptan] (10 µM),0.205,98% (inactive)
CCOC(=O)c1cnc2c(cnn2CC)c1NN=C(C)C [etazolate] (10 µM),0.254,100% (inactive)
CC(C)(C)C(=O)CN1C(=O)[C@H](NC(=O)Nc2cccc(C(=O)O)c2)CN(C2CCCCC2)c2ccccc21 [nastorazepide] (10 µM),-0.0136,104% (inactive)
CCCC(=O)O [sodium-butyrate] (10 µM),0.0558,110% (inactive)
C[C@@]12CCc3occc3[C@H]1CC[C@@]13C[C@@H](CC[C@H]12)[C@@](O)(CO)C3 [cafestol] (10 µM),-0.0842,112% (inactive)
C#Cc1cccc(Nc2ncnc3cc(OCCOC)c(OCCOC)cc23)c1 [erlotinib] (10 µM),-0.159,116% (inactive)
Cc1ccc(-c2ncc[nH]2)cc1NC(=O)c1ccc(OCc2ccccn2)cc1 (10 µM),0.0587,97% (inactive)
C[C@@H]1CC[C@@]2(OC1)O[C@H]1C[C@H]3[C@@H]4CC=C5C[C@@H](O)CC[C@]5(C)[C@H]4CC[C@]3(C)[C@H]1[C@@H]2C [diosgenin] (10 µM),0.114,106% (inactive)
CCOc1cc(C(C)(C)C)ccc1C1=N[C@@](C)(c2ccc(Cl)cc2)[C@@](C)(c2ccc(Cl)cc2)N1C(=O)N1CCN(CCCS(C)(=O)=O)CC1 (10 µM),-0.0507,104% (inactive)
COc1cccc2cc(-c3nc([C@H]4CC[C@H](C(=O)O)CC4)n4ncnc(N)c34)[nH]c12 (0.833333 µM),0.174,112% (inactive)
N#Cc1ccc(Cn2cncc2CN2CCN(c3cccc(Cl)c3)C(=O)C2)cc1 (10 µM),0.276,95% (inactive)

Structure (SMILES),morphology score [1],SARS-CoV-2 infection rate [2]
COc1ccc(C2CC(c3ccccc3)=NN2c2ccc(S(N)(=O)=O)cc2)cc1 (stereo not given) (10 µM),0.152,87% (inactive)
Cc1c(O)c(=O)ccn1C [deferiprone] (10 µM),-0.123,98% (inactive)
CN1CCc2cc3c(cc2[C@H]1[C@@H]1OC(=O)c2c1ccc1c2OCO1)OCO3 [bicuculline-(+)] (10 µM),-0.0434,98% (inactive)
CN(C)CC(c1ccc(O)cc1)C1(O)CCCCC1 (stereo not given) [desvenlafaxine] (10 µM),0.0229,106% (inactive)
c1cc(Cc2cnc[nH]2)ccn1 [immethridine] (10 µM),0.158,109% (inactive)
COc1ccc(OC)c2c(=S)c3ccccc3[nH]c12 (10 µM),-0.0609,106% (inactive)
COc1ccc(-c2cnc3c(-c4cccc5ncccc45)cnn3c2)cc1 (10 µM),0.294,100% (inactive)
COc1ccc2c(c1)C(C(=O)N(Cc1ccc(N(C)C)cc1)c1ccc(C(C)C)cc1)CCC2 (stereo not given) (10 µM),0.106,85.5% (inactive)
CC(C)=CCC[C@](C)(O[C@@H]1O[C@H](CO)[C@@H](O)[C@H](O)[C@H]1O)[C@H]1CC[C@]2(C)[C@@H]1[C@H](O)C[C@@H]1[C@@]3(C)CC[C@H](O)C(C)(C)[C@@H]3CC[C@]12C [ginsenoside-C-K] (10 µM),0.0257,118% (inactive)
CC(C)C(=O)OC[C@H]1O[C@@H](n2ccc(N)nc2=O)[C@](C)(F)[C@@H]1OC(=O)C(C)C [mericitabine] (10 µM),0.0222,102% (inactive)
CNCCC(Oc1ccccc1OC)c1ccccc1 (stereo not given) [nisoxetine] (10 µM),0.135,96.5% (inactive)
COCCCC/C(=N\OCCN)c1ccc(C(F)(F)F)cc1 [fluvoxamine] (10 µM),0.0586,90% (inactive)
O=C(Nc1ccc(C(=O)O)c(O)c1)c1ccccc1 [benzoylpas] (10 µM),0.206,91.5% (inactive)
CCOC(=O)[N-]c1c[n+](N2CCOCC2)no1 [molsidomine] (10 µM),0.0533,102% (inactive)
CCC[C@H](N[C@H]1CCc2cc(F)cc(F)c2C1)C(=O)Nc1cn(C(C)(C)CNCC(C)(C)C)cn1 (10 µM),0.0166,102% (inactive)
O=c1cc(N2CCNCC2)oc2c(-c3ccccc3)cccc12 (10 µM),0.175,101% (inactive)
CCN(Cc1ccncc1)C(=O)C(CO)c1ccccc1 (stereo not given) [tropicamide] (10 µM),-0.0682,104% (inactive)
CN1C(CCl)Nc2cc(Cl)c(S(N)(=O)=O)cc2S1(=O)=O (stereo not given) [methyclothiazide] (10 µM),0.0153,104% (inactive)
CO/N=C(\C(=O)N[C@@H]1C(=O)N2C(C(=O)[O-])=C(C[N+]3(C)CCCC3)CS[C@H]12)c1csc(N)n1 [cefepime] (10 µM),0.0622,114% (inactive)
COc1c(-c2ccc3cc(NS(C)(=O)=O)ccc3c2)cc(-n2ccc(=O)[nH]c2=O)cc1C(C)(C)C [dasabuvir] (10 µM),0.123,106% (inactive)

# — the supplement of paper PMC13380429
